VDR inh = blocks the human vitamin D receptor | P11473 | 400,000 compounds, 0.93% hits | AID 504847 | Potency, µM, for the others: max response, negative = inhibition, hits mostly inhibitors | VDR-SRC2-3 peptide fluorescence polarization, 2 h; also: % is scaled to controls: 0 for no effect and ±100 for the full control effect
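Measured by FP: displacement of SRC2-3 coactivator peptide from VDR by library compounds, following a two-hour ambient incubation.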
BAZ2B inh = blocks human BAZ2B | AlphaScreen BAZ2B-H3K14Ac peptide displacement | Potency, µM (doses to about 114 µM), for inactives: at the top dose activity change, negative = inhibition, actives largely listed as inhibitors | 360,000 compounds, 4.4% hits; also: % is scaled to controls: 0 for no effect and ±100 for the full control effect; nearly all actives have a fitted effect of over 60% in size
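BAZ2B 50 nM plus b-H3(5-23)K14Ac 50 nM, PBS pH 7.4/0.01% Tween-20, 30 min RT; compound added (max 110 uM), 30 min RT; streptavidin donor/Ni-chelate acceptor beads 10 ug/mL final, 20 min dark; AlphaScreen read.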
JMJD2A Tudor = blocks the human JMJD2A Tudor domain; AlphaScreen JMJD2A-Tudor / H3K4me3 peptide binding; AID 504339; O75164; Potency, µM (titrated, usually from 114 µM), for inactives: at the top dose activity change, negative = inhibition, most hits filed as inhibitors; 390,000 compounds, 4.4% hits; also: % is scaled to controls: 0 for no effect and ±100 for the full control effect; nearly all actives have a fitted effect of over 50% in size
Target sequence (O75164 whole entry, looked up, the tested form may be a part): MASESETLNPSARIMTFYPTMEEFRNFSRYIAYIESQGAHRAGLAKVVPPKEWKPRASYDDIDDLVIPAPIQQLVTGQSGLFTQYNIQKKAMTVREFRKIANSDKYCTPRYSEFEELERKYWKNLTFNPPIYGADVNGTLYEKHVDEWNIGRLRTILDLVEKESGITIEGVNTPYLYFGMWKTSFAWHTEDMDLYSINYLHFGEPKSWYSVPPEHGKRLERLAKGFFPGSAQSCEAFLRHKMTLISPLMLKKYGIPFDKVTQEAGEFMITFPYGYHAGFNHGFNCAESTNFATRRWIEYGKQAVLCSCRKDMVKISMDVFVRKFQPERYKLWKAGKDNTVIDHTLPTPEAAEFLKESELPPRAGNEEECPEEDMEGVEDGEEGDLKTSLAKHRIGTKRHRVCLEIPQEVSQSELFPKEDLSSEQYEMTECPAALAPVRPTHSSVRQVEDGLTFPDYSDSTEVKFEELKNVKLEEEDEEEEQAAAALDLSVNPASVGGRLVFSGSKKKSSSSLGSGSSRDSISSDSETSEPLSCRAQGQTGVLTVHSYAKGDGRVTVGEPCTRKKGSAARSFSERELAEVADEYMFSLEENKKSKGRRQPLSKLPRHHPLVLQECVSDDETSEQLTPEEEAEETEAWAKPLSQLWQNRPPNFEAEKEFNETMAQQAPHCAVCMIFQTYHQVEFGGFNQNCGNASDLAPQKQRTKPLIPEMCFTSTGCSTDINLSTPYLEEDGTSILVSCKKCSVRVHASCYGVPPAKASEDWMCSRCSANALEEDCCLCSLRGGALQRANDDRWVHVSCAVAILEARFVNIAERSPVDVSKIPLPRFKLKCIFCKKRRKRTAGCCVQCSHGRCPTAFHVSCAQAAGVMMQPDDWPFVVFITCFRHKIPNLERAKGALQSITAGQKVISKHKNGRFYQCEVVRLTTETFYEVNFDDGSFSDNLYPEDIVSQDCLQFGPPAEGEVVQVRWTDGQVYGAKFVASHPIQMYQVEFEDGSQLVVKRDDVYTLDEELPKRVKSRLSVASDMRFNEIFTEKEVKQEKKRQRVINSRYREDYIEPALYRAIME
PLK1 PBD inh = blocks phosphopeptide binding to human PLK1 polo-box domain. Plk1 PBD binding of FITC phosphopeptide, fluorescence polarization. Potency, µM, inactives show max response, negative = inhibition, hits mostly inhibitors. 360,000 compounds, 2.8% hits; also: series mostly up to about 57 µM; % is scaled to controls: 0 for no effect and ±100 for the full control effect; nearly all actives have a fitted effect of over 65% in size
HP1b binding inh = blocks HP1-beta chromodomain binding to methylated histone tails; P83916; AlphaScreen HP1-beta / biotin-H3K9me3 peptide binding; Potency, µM (highest dose often 114 µM), inactives show top-dose activity change, negative = inhibition, usual class: inhibitors; 390,000 compounds, 0.56% hits; also: nearly all actives have a fitted effect of over 70% in size
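AlphaScreen: HP1-beta (50 nM) preformed 30 min with biotin-H3(1-18)K9me3 peptide (50 nM) in PBS pH 7.4, 0.01% Tween-20. Compound added for 30 min at RT, then streptavidin donor/nickel chelate acceptor beads (10 ug/mL) for 30 min.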
L3MBTL1 inh = L3MBTL1 (human) inhibition | Q9Y468 | AlphaScreen L3MBTL1–H3K9me1 peptide binding | Potency, µM (top dose mostly 57.1 µM), without a hit: at the top dose activity, negative = inhibition, most hits filed as inhibitors | 230,000 compounds, 0.66% hits | AID 485360; also: % is scaled to controls: 0 for no effect and ±100 for the full control effect; nearly all actives have a fitted effect of over 60% in size
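First, the protein-peptide complex forms for 30 min at room temperature (L3MBTL1 50 nM, biotinylated H3K9me1 peptide 75 nM). Next, compounds are pin-transferred and incubated 30 min. Finally, AlphaScreen beads are added and read after 30 min.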
* = called active by the depositor; ? = inconclusive; / = no result shown; [ ] = dose if it differs, or a comment. The list is not random: actives were taken first. Their share in the collection is about 6.9%. Calls follow the shape of the dose curve; as a rule, active = well fitted curve in the direction sought with a large enough effect; inconclusive = small, poorly fitted or top-dose-only effect, or another doubt; inactive = no such curve, though single readings can be large; an effect the other way counts as inactive or inconclusive. Potency is read from the fitted curve at half-maximal effect.

SMILES	VDR inh	BAZ2B inh	JMJD2A Tudor	PLK1 PBD inh	HP1b binding inh	L3MBTL1 inh
COc1ccc(CC(=O)Nc2sc3c(c2C(=O)Nc2ccc(C)cc2)CCCCC3)cc1	?	56µM*	56µM*	/	5%	/
COc1cc(/C=C2/C(=O)NN(c3cccc(Cl)c3)C2=O)cc(OC)c1O	79µM*	28µM*	50µM*	20%	?	-24%
Cc1ccc(/C=C/C(=O)N2CCN(S(=O)(=O)c3c(C)c(C)cc(C)c3C)CC2)o1	-49%	?	79µM*	-27%	?	-16%
CN(C)CCN=Cc1c(O)n(Cc2ccc3c(c2)OCO3)c(=O)c2ccccc12	-15%	?	?	-11%	-28%	/
N#CCCN(C(=O)c1ccc2c(=O)n3c(nc2c1)CCCCC3)c1ccccc1	-8%	-3%	?	24µM*	8%	/
Cc1ccccc1-n1c(-c2ccc(Cl)cc2)cnc1SCC(=O)NC1CCS(=O)(=O)C1 (stereo not drawn)	-21%	50µM*	?	-19%	-29%	-3%
CN(C)c1ccc(NC(=O)CSc2nc(N)c(C(=O)Nc3ccc(N(C)C)cc3)s2)cc1	?	20µM*	?	-14%	?	?
Cc1cc(Nc2ccccc2C(=O)O)n2ncnc2n1	/	/	/	-14%	/	/
CCc1c(C)sc2nc3c(C(=O)N4CCOCC4)cc(C(=O)c4cc(F)ccc4O)cn3c(=O)c12	-10%	/	?	5%	-1%	?
N#Cc1c(C#N)c(-c2ccccc2)n(-c2ccccc2)c1N	1%	-11%	-14%	-13%	15%	-1%
CNC(=S)N1CCc2cc(OC)c(OC)cc2C1	6%	-2%	-14%	-11%	12%	1%
O=C(CSc1nc2ccccc2c(=O)[nH]1)c1ccc(O)cc1O	4%	2%	-8%	4%	15%	7%
O=C1NC(=S)NC1=Cc1ccc(O)cc1	16%	/	-19%	7%	34%	/
O=C(O)Cn1cc(/C=N/NC(=O)c2cc3cc(Br)ccc3o2)c2ccccc21	14%	50µM*	7%	-2%	43%	/
COc1ccccc1CNC(=O)CC(c1ccc(F)cc1)N1Cc2ccccc2C1=O (stereo not drawn)	8%	-13%	-13%	/	-11%	/
O=C(O)/C=C/C(=O)NCCCc1ccccc1	-15%	-4%	?	27µM*	17%	3%
Cc1cccc(NC(=O)CSc2nnc3ccc(-c4ccccn4)nn23)c1	12%	3%	-7%	1%	52%	4%
COc1ccc(N2CCN(CCCNC(=O)CN3CCN(Cc4ccccc4C)C3=O)CC2)cc1	-5%	32µM*	?	-7%	?	-24%
Cc1ccc(CC(=O)NCc2ccc(Cl)cc2)cc1	?	?	?	15µM*	?	1%
C/C=C\C=C/C(=O)Nc1cccc(C2=NOC3(C2)C[C@@H](C(N)=O)N(C(=O)/C=C/CC)C3)c1 (stereo partly drawn)	-21%	-17%	?	?	?	/
Cc1cc(Cl)c2oc(C(=O)N3CCCCC3CCN3CCCC3=O)c(C)c2c1 (stereo not drawn)	-5%	50µM*	-15%	-19%	18%	/
Cc1c(Cl)cccc1NC(=O)Cn1cccc1	5%	?	-25%	-8%	-6%	-1%
CC#CC(=O)N1CCCC(Cc2cccc(OC)c2)(C(=O)OCC)C1 (stereo not drawn)	-10%	2%	-3%	-6%	23%	2%
Oc1ccccc1C=NN=Cc1c(O)ccc2ccccc12	-22%	/	-5%	-1%	47%	/
COc1ccc(CCNC(=O)c2c(O)nc3ccccn3c2=O)cc1OC	10%	-5%	-11%	/	32%	/
SMILES	VDR inh	BAZ2B inh	JMJD2A Tudor	PLK1 PBD inh	HP1b binding inh	L3MBTL1 inh
CC(C)(C)c1nnc(NS(=O)(=O)c2cc(Cl)ccc2Cl)s1	-23%	?	-9%	?	33%	7%
CN(Cc1ccccc1)CC(O)COc1ccc(CNCc2nccn2C)cc1 (stereo not drawn)	18%	56µM*	-15%[11.4 µM]	-11%	14%	-22%
C=CCSC(=C(C#N)C#N)c1cc2c([nH]1)CCCC2	-29%	50µM*	50µM*	-12%	?	/
Oc1c(C(c2ccccc2F)N2CCC3(CC2)OCCO3)sc2nc(-c3ccco3)nn12 (stereo not drawn)	4%	0%	-5%	/	36%	/
COc1ccc(NC(=O)CN2C(=O)C(c3ccc(C)cc3)=NC23CCCCCC3)cc1Cl	8%	-11%	-15%	/	23%	/
S=c1[nH]nc(NCCCN2CCOCC2)s1	89µM*	32µM*	3.5µM*	12µM*	?	2%
CC[C@H](C)NC(=O)c1ccc(Cn2c(=S)[nH]c3c([nH]c4ccc(OC)cc43)c2=O)cc1	9%	71µM*	?	-11%	-1%	?
C#CCOCCOCCOCCNc1nc(N2CCN(C(=O)[C@H](Cc3cc4ccccc4[nH]3)n3cc([C@@H](N)C(C)CC)nn3)CC2)nc(N2CCN(C(=O)[C@H](CCCCN)n3cc([C@@H](N)CC(C)C)nn3)CC2)n1 (stereo partly drawn)	-11%	35µM*	45µM*	-4%	-4%	-12%
CC(=O)Oc1ccc(/C=C2\N=C(C3CCCCC3)OC2=O)cc1	79µM*	3%	5%	-19%	34%	/
Cc1ccc(NC(=O)Cn2ccn(-c3ccccc3)c(=O)c2=O)cc1	-1%	-1%	-5%	/	47%	/
Cc1ccc(S(=O)(=O)CCNC(=O)Cc2ccccc2)cc1	56µM*	-12%	20µM*	9.5µM*	-3%	5%
Cc1nn(-c2ccccc2)c(N2CCCC2)c1/C=N/Nc1ccc(S(N)(=O)=O)cc1[N+](=O)[O-]	-15%	10µM*	7.1µM*	11%	40µM*	?
c1ccc(-n2cnc3cc(NCc4cccs4)ccc32)cc1	3%	50µM*	56µM*	-4%	-32%	-20%
CCOc1cc(/C=C2/C(=N)N3C(=NC2=O)SN=C3S(C)(=O)=O)ccc1OS(=O)(=O)c1ccccc1	25µM*	?	?	15µM*	-7%[57 µM]	/
COc1ccc(-c2c(=O)n(OCc3nc4ccccc4[nH]3)c3ccccc3[n+]2[O-])cc1	-3%	-3%	-24%	-4%	28%	10%
Cc1ccc(/C=C2\Sc3ccccc3C2=O)s1	-2%	8.9µM*	-27%	-4%	-16%	-20%
O=C(O)c1ccc(/C=N/Nc2cccc(C(F)(F)F)c2)cc1	-18%	?	-23%	?	5%	-8%
Nc1nnnn1/N=C/c1cc(Cl)ccc1O	0%	1%	-3%	?	59%	/
COC(=O)/C=C1\SC(=NC(=O)c2ccc(-c3ccccc3)cc2)NC1=O	-9%	/	?	19µM*	-7%[57 µM]	-26%
Cc1cccc(N2CCN(S(=O)(=O)c3ccc4c(c3)NC(=O)C(C)S4)CC2)c1C (stereo not drawn)	0%	-21%	?	-10%	36%	/
CCc1ccc(NC(=O)c2noc3c2CCCCC3)cc1	-1%	8%	7%	-7%	30%	1%
Nc1nnnn1/N=C\c1ccc(Cl)c([N+](=O)[O-])c1	-7%	3%	-15%	-11%	58%	5%
C[C@H](CO)N1C[C@H](C)[C@@H](CN(C)C(=O)Nc2ccc3c(c2)OCO3)Oc2ccc(NC(=O)Cn3cnnn3)cc2C1=O	-7%	/	-6%	-9%	54%	4%
